From PubChem BioAssay (EPA / NIEHS)
Active and inactive are the calls of the source. Rule for the calls: active = hit-call score of the fitted dose curve at least 0.9, where 1 is the maximum; inactive = score below 0.9.

Assays:
Conditions in all cases: mRNA level, 48 h; actives raise or lower the signal
[1] = read-out: Cytochrome P450 (CYP24A1), CYP24A1 (gene 1591); experiment: LTEA_HepaRG_CYP24A1: Life Technologies and Expression Analysis (LTEA) Assay for Cytochrome P450 (CYP24A1) using HepaRG (AID 2283478)
Outline: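 Gene expression of CYP24A1 by TaqMan qRT-PCR in HepaRG after 48 h treatment, highest concentration 100 uM; activity fitted in both directions relative to DMSO vehicle.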

[2] = read-out: Cytochrome P450 (CYP1A2), CYP1A2 (gene 1544); experiment: LTEA_HepaRG_CYP1A2: Life Technologies and Expression Analysis (LTEA) Assay for Cytochrome P450 (CYP1A2) using HepaRG (AID 2283479)
Outline: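 In duplicate wells, HepaRG cultures maintained in 0.5% DMSO were treated 48 h across an 8-point, half-log series topping at 100 uM; phenobarbital (1 mM) served as induction control. Expression was read by qRT-PCR.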

[3] = read-out: cysteine-aspartic acid protease (CASP8), CASP8 (gene 841); experiment: LTEA_HepaRG_CASP8: Life Technologies and Expression Analysis (LTEA) Assay for cysteine-aspartic acid protease (CASP8) using HepaRG (AID 2283480)
Outline: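 HepaRG, 48 h exposure, duplicate wells; 8 conc, half-log from 100 uM, 0.5% DMSO. Serum-free induction medium. CASP8 mRNA by TaqMan qRT-PCR, norm. ACTB/GAPDH/POLR2A; gain/loss fitted vs DMSO.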

CYP2E1 (gene 1571) = experiment: LTEA_HepaRG_CYP2E1: Life Technologies and Expression Analysis (LTEA) Assay for CYP2E1 using HepaRG (AID 2283485)
Outline: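 Differentiated HepaRG cells were treated in duplicate for 48 h with chemicals in 0.5% DMSO, from 100 uM downward in half-log dilutions. RNA was then analysed by qRT-PCR for CYP2E1 induction or loss.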

CYP4A11 (gene 1579) = experiment: LTEA_HepaRG_CYP4A11: Life Technologies and Expression Analysis (LTEA) Assay for CYP4A11 using HepaRG (AID 2283486)
Outline: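 Human hepatic HepaRG cultures receive duplicate 48 h exposures across a concentration-response series topping at 100 uM. Expression changes in CYP4A11 are measured by qRT-PCR relative to DMSO controls.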

[4] = read-out: Cytochrome P450 3A4 (Homo sapiens) (UniProt P08684); experiment: LTEA_HepaRG_CYP3A4: Life Technologies and Expression Analysis (LTEA) Assay for CYP3A4 using HepaRG (AID 2283487)
Outline: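 Differentiated HepaRG cells in serum-free induction medium exposed in duplicate for 48 h to 8 half-log concentrations up to 100 uM in 0.5% DMSO. CYP3A4 mRNA measured by qRT-PCR normalized to ACTB, GAPDH and POLR2A; bidirectional fit versus DMSO.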

[5] = read-out: DNA damage-inducible transcript 3 (DDIT3), DDIT3 (gene 1649); experiment: LTEA_HepaRG_DDIT3: Life Technologies and Expression Analysis (LTEA) Assay for DNA damage-inducible transcript 3 (DDIT3) using HepaRG (AID 2283488)
Outline: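 Changes in DDIT3 transcript, in either direction relative to 0.5% DMSO vehicle, were quantified by TaqMan qRT-PCR after 48 h chemical exposure of HepaRG cells at 8 concentrations, maximum 100 uM.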

[6] = read-out: Pro-epidermal growth factor (Homo sapiens) (UniProt P01133); experiment: LTEA_HepaRG_EGF: Life Technologies and Expression Analysis (LTEA) Assay for Epidermal growth factor (EGF) using HepaRG (AID 2283489)
Outline: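 Concentration-response mRNA assay: HepaRG cells dosed 48 h (max 100 uM, 0.5% DMSO), EGF measured by qRT-PCR and normalized to ACTB/GAPDH/POLR2A.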

[7] = read-out: Early growth response protein 1 (EGR1) transcription factor, EGR1 (gene 1958); experiment: LTEA_HepaRG_EGR1: Life Technologies and Expression Analysis (LTEA) Assay for Early growth response protein 1 (EGR1) transcription factor using HepaRG (AID 2283490)
Outline: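 Read-out is EGR1 mRNA level by qRT-PCR, normalized to three housekeeping genes and analysed for gain or loss of signal against 0.5% DMSO. Source cells: human HepaRG, treated 48 h at up to 100 uM in half-log dilutions.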

[8] = read-out: Ezrin (EZR), EZR (gene 7430); experiment: LTEA_HepaRG_EZR: Life Technologies and Expression Analysis (LTEA) Assay for Ezrin (EZR) using HepaRG (AID 2283491)
Outline: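 Differentiated human HepaRG cells, 48 h after plating, were exposed in serum-free induction medium for 48 hours to eight half-log concentrations up to 100 uM in 0.5% DMSO. EZR mRNA was measured by TaqMan qRT-PCR, normalized to ACTB, GAPDH and POLR2A, and fitted bidirectionally against DMSO.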

[9] = read-out: Cytochrome P450 3A7 (Homo sapiens) (UniProt P24462); experiment: LTEA_HepaRG_CYP3A7: Life Technologies and Expression Analysis (LTEA) Assay for CYP3A7 using HepaRG (AID 2283492)
Outline: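 qRT-PCR of CYP3A7 in HepaRG lysates after 48 h treatment; concentration-response (8 points, max 100 uM) analysed bidirectionally relative to 0.5% DMSO controls.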

CYP3A5 (gene 1577) = experiment: LTEA_HepaRG_CYP3A5: Life Technologies and Expression Analysis (LTEA) Assay for CYP3A5 using HepaRG (AID 2283493)
Outline: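 mRNA induction or loss of CYP3A5 assessed in HepaRG after 48 h dosing, 100 uM top concentration, duplicate wells; TaqMan qRT-PCR with ACTB, GAPDH, POLR2A normalization; 0.5% DMSO as negative control.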

[10] = read-out: Fatty Acid-Binding Protein 1 (FABP1), FABP1 (gene 2168); experiment: LTEA_HepaRG_FABP1: Life Technologies and Expression Analysis (LTEA) Assay for Fatty Acid-Binding Protein 1 (FABP1) using HepaRG (AID 2283494)
Outline: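 HepaRG, 48 h post-plating switched to serum-free induction medium, then dosed 48 h (duplicate, 8 pts, ≤100 uM, 0.5% DMSO). RNA → Fluidigm TaqMan qRT-PCR, FABP1 normed to ACTB/GAPDH/POLR2A. Bidirectional curve fit vs DMSO.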

[11] = read-out: Cytochrome P450 4A22 (Homo sapiens) (UniProt Q5TCH4); experiment: LTEA_HepaRG_CYP4A22: Life Technologies and Expression Analysis (LTEA) Assay for Cytochrome P450 4A22 (CYP4A22) using HepaRG (AID 2283495)
Outline: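 Concentration-response (8 points, max 100 uM, 0.5% DMSO) in human HepaRG liver cells after 48 h exposure. CYP4A22 mRNA by TaqMan qRT-PCR with housekeeping-gene normalization.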

[12] = read-out: Cytochrome P450 7A1 (Homo sapiens) (UniProt P22680); experiment: LTEA_HepaRG_CYP7A1: Life Technologies and Expression Analysis (LTEA) Assay for Cytochrome P450 7A1 (CYP7A1) using HepaRG (AID 2283496)
Outline: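 Gene expression endpoint in human HepaRG liver cells treated for 48 h with test chemicals (up to 100 uM, 0.5% DMSO). Values come from bidirectional concentration-response fitting versus DMSO.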

[13] = read-out: Glutathione S-Transferase (GSTA2), GSTA2 (gene 2939); experiment: LTEA_HepaRG_GSTA2: Life Technologies and Expression Analysis (LTEA) Assay for Glutathione S-Transferase (GSTA2) using HepaRG (AID 2283497)
Outline: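 HepaRG, 48 h dosing, 8-pt half-log CRC from 100 uM, 0.5% DMSO vehicle, n=2; RNA → Fluidigm TaqMan qRT-PCR; GSTA2 vs ACTB/GAPDH/POLR2A; gain/loss fit vs DMSO.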

CYP2C8 (gene 1558) = experiment: LTEA_HepaRG_CYP2C8: Life Technologies and Expression Analysis (LTEA) Assay for CYP2C8 using HepaRG (AID 2283483)
Outline: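 CYP2C8 mRNA induction or loss, by qRT-PCR normalized to ACTB/GAPDH/POLR2A, is read in HepaRG cells after 48 h treatment. Concentrations run from 100 uM down in half-log dilutions, with 0.5% DMSO as vehicle and baseline.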

CYP2C9 (gene 1559) = experiment: LTEA_HepaRG_CYP2C9: Life Technologies and Expression Analysis (LTEA) Assay for CYP2C9 using HepaRG (AID 2283484)
Outline: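 Cells plated 48 h, switched to serum-free induction medium, then treated in duplicate for 48 h at eight concentrations (max 100 uM, 0.5% DMSO). RNA then analysed by qRT-PCR for CYP2C9; curves fitted in both directions relative to DMSO.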

[14] = read-out: Cytochrome P450 2C19 (Homo sapiens) (UniProt P33261); experiment: LTEA_HepaRG_CYP2C19: Life Technologies and Expression Analysis (LTEA) Assay for CYP2C19 using HepaRG (AID 2283482)
Outline: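 Endpoint: CYP2C19 mRNA change, bidirectional fit vs 0.5% DMSO. Cells: HepaRG, 48 h exposure, eight-point series topping at 100 uM. Quantitation: qRT-PCR normalized to ACTB, GAPDH, POLR2A.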

Chain of Cytochrome P450 3A4 (Homo sapiens) (P08684 whole entry, looked up): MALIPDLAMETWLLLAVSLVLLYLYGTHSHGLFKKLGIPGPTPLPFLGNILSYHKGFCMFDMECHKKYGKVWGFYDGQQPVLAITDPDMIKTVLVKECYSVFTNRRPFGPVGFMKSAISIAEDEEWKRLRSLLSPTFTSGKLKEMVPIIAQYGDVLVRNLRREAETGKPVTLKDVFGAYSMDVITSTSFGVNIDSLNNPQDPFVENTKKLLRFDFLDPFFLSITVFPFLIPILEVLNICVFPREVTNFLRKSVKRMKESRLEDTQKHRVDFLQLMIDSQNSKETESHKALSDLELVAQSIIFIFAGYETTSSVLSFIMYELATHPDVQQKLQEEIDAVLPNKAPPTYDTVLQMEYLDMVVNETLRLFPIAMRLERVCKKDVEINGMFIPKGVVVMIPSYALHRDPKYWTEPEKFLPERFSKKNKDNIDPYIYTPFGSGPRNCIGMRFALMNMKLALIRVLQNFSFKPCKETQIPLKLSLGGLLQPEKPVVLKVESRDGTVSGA
Chain of Cytochrome P450 3A7 (Homo sapiens) (P24462 whole entry, looked up): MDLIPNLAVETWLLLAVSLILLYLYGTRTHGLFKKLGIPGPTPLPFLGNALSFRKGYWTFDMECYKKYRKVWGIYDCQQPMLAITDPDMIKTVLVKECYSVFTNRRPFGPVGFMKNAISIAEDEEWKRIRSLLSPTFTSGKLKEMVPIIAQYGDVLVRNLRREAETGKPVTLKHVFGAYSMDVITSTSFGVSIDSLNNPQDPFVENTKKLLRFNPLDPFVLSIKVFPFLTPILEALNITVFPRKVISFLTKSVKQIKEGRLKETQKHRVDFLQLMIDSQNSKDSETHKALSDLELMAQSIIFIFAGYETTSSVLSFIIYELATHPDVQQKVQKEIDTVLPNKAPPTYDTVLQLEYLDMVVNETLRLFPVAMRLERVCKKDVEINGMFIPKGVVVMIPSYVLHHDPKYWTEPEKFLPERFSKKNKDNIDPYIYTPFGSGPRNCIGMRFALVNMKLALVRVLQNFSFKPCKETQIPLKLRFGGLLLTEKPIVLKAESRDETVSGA
Chain of Cytochrome P450 2C19 (Homo sapiens) (P33261 whole entry, looked up): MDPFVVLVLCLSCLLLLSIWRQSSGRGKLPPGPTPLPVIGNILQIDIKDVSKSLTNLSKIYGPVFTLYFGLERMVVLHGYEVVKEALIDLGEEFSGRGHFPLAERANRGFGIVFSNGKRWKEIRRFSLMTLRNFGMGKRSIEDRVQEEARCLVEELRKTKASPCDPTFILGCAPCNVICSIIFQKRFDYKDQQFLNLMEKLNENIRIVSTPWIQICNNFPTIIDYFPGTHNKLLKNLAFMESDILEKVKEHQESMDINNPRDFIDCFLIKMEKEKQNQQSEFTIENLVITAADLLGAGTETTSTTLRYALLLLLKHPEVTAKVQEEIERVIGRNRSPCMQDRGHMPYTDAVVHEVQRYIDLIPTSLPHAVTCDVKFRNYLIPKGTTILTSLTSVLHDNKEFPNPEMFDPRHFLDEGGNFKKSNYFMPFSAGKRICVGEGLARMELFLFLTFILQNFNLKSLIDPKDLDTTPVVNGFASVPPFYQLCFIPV

COc1ccc2c(c1)c(CC(=O)O)c(C)n2C(=O)c1ccc(Cl)cc1
outcome [1]: inactive | outcome [2]: inactive | outcome [3]: inactive | AC50 (CYP2E1 (gene 1571)): 21.3 µM (active) | outcome (CYP4A11 (gene 1579)): inactive | outcome [4]: inactive | outcome [5]: inactive | outcome [6]: inactive | outcome [7]: inactive | outcome [8]: inactive | outcome [9]: inactive | outcome (CYP3A5 (gene 1577)): inactive | outcome [10]: inactive | outcome [11]: inactive | outcome [12]: inactive | outcome [13]: inactive

Cc1ccc(C)c(O)c1C
outcome [1]: inactive | AC50 [2]: 50 µM (active) | outcome [3]: inactive | outcome (CYP2C8 (gene 1558)): inactive | outcome (CYP2C9 (gene 1559)): inactive | outcome (CYP2E1 (gene 1571)): inactive | outcome (CYP4A11 (gene 1579)): inactive | outcome [4]: inactive | outcome [5]: inactive | outcome [6]: inactive | outcome [7]: inactive | outcome [8]: inactive | outcome [9]: inactive | outcome (CYP3A5 (gene 1577)): inactive | outcome [10]: inactive | outcome [11]: inactive | outcome [12]: inactive | outcome [13]: inactive

CCCCCCCCCCCCCO
outcome [1]: inactive | outcome [2]: inactive | outcome [3]: inactive | outcome (CYP2C8 (gene 1558)): inactive | outcome (CYP2C9 (gene 1559)): inactive | outcome (CYP2E1 (gene 1571)): inactive | outcome (CYP4A11 (gene 1579)): inactive | outcome [4]: inactive | outcome [5]: inactive | outcome [6]: inactive | outcome [7]: inactive | outcome [8]: inactive | outcome [9]: inactive | outcome (CYP3A5 (gene 1577)): inactive | outcome [10]: inactive | outcome [11]: inactive | outcome [12]: inactive

CNCc1cc(F)ccc1Oc1ccc(Cl)c(Cl)c1
outcome [1]: inactive | outcome [2]: inactive | outcome [3]: inactive | outcome (CYP2C8 (gene 1558)): inactive | AC50 (CYP2E1 (gene 1571)): 73.8 µM (active) | AC50 (CYP4A11 (gene 1579)): 75.5 µM (active) | AC50 [5]: 77 µM (active) | AC50 [6]: 79.4 µM (active) | AC50 [7]: 83 µM (active) | outcome [8]: inactive | AC50 [9]: 77.5 µM (active) | outcome (CYP3A5 (gene 1577)): inactive | AC50 [10]: 84 µM (active) | AC50 [11]: 74.9 µM (active) | AC50 [12]: 85.1 µM (active)

NS(=O)(=O)c1cc2c(cc1Cl)NCNS2(=O)=O
outcome [1]: inactive | outcome [3]: inactive | outcome (CYP2C9 (gene 1559)): inactive | outcome (CYP2E1 (gene 1571)): inactive | outcome (CYP4A11 (gene 1579)): inactive | outcome [4]: inactive | outcome [5]: inactive | outcome [6]: inactive | outcome [7]: inactive | outcome [8]: inactive | outcome [9]: inactive | outcome (CYP3A5 (gene 1577)): inactive | outcome [10]: inactive | outcome [11]: inactive | outcome [12]: inactive

C[C@]12C=CC(=O)C=C1CC[C@@H]1[C@@H]2C(=O)C[C@@]2(C)[C@H]1CC[C@]2(O)C(=O)CO
outcome [3]: inactive | outcome [5]: inactive | outcome [6]: inactive | outcome [7]: inactive | outcome [8]: inactive | outcome [10]: inactive

Cc1cc(NC(=O)C(=O)O)cc(C)c1Oc1ccc(O)c2c1CCC2
outcome [1]: inactive | AC50 [2]: 0.00228 µM (active) | outcome [3]: inactive | AC50 [14]: 0.618 µM (active) | AC50 (CYP2E1 (gene 1571)): 1.2 µM (active) | AC50 (CYP4A11 (gene 1579)): 0.00589 µM (active) | AC50 [4]: 13.8 µM (active) | outcome [5]: inactive | outcome [6]: inactive | outcome [7]: inactive | outcome [8]: inactive | AC50 [9]: 0.0522 µM (active) | AC50 (CYP3A5 (gene 1577)): 0.0973 µM (active) | AC50 [10]: 0.0279 µM (active) | AC50 [11]: 0.0307 µM (active) | AC50 [12]: 0.229 µM (active)

CCCCCCOCCO
outcome [1]: inactive | outcome [2]: inactive | outcome [3]: inactive | outcome (CYP2C8 (gene 1558)): inactive | outcome (CYP2E1 (gene 1571)): inactive | outcome (CYP4A11 (gene 1579)): inactive | outcome [4]: inactive | outcome [5]: inactive | outcome [6]: inactive | outcome [7]: inactive | outcome [8]: inactive | outcome [9]: inactive | outcome (CYP3A5 (gene 1577)): inactive | outcome [10]: inactive | outcome [11]: inactive | outcome [12]: inactive

CN[C@H]1CC[C@@H](c2ccc(Cl)c(Cl)c2)c2ccc(S(N)(=O)=O)cc21
outcome [1]: inactive | outcome [2]: inactive | outcome [3]: inactive | AC50 (CYP2E1 (gene 1571)): 13 µM (active) | AC50 (CYP4A11 (gene 1579)): 21.4 µM (active) | AC50 [4]: 89.2 µM (active) | AC50 [5]: 63 µM (active) | outcome [6]: inactive | AC50 [7]: 83 µM (active) | outcome [8]: inactive | outcome [9]: inactive | outcome (CYP3A5 (gene 1577)): inactive | AC50 [10]: 50 µM (active) | AC50 [11]: 15.8 µM (active) | AC50 [12]: 12.2 µM (active) | outcome [13]: inactive
